Measurements taken from PubChem BioAssay (EPA / NIEHS).
Some compounds were tested as several samples or in several runs, with calls that do not always agree. Calls of active or inactive are those of the source. The calls were made as follows: active = hit-call score of the fitted dose curve at least 0.9, where 1 is the maximum; inactive = score below 0.9.

experiment: CCTE_Shafer_MEA_dev_per_network_spike_spike_percent: CCTE's Neural Network Formation Assay for Percent of Spikes in a Network Spike, Shafer Lab (AID 2284054)
Protocol: CCTE_Shafer_MEA_dev assay is conducted using Axion Biosystems 48 well microelectrode array (MEA) plates and Maestro recording system. Each well of the MEA plate contains a grid of 16 microelectrodes embedded in the culture surface. Electrically active cells, such as neurons, can be cultured over the electrodes, and electrical activity in these cells can be recorded extracellularly. The spontaneous firing of neurons is captured from each electrode on a microsecond timescale providing both temporally and spatially precise data. […] The CCTE_Shafer_MEA_dev assay uses primary cultures of rat cortical neurons. Recordings are made on days post-plating 5, 7, 9 and 12. As these cultures mature over time, neural networks develop functional activity and form cohesive networks in which electrical activity can be highly coordinated. CCTE_Shafer_MEA_dev_per_network_spike_spike_percent is 1 of 19 assay components of the CCTE_Shafer_MEA_dev assay. It measures the percent of spikes (action potential firings) in a network spike (temporally-clustered group of spikes across multiple electrodes) as the number of spikes that occur within a 0.05 s time window at the peak of a network spike divided by the total number of spikes during a recording in a microelectrode array (MEA) using Axion Biosystems Maestro 768 channel amplifier with the AxIS adaptive spike detector. To collapse across multiple recordings made on days post-plating 5, 7, 9 and 12, the trapezoidal area-under-the-curve of the component is calculated.Data from the assay component CCTE_Shafer_MEA_dev_per_network_spike_spike_percent was analyzed into 1 assay endpoint. This assay endpoint, CCTE_Shafer_MEA_dev_per_network_spike_spike_percent, was analyzed in the negative analysis fitting direction relative to DMSO as the negative control and baseline of activity. Using a type of functional reporter, gain or loss-of-signal activity can be used to understand electrical activity.
On the day prior to culture, each well was coated thoroughly with 150 uL of 0.05% polyethyleneimine (PEI, Sigma Cat P3143) in 50 mM HEPES (Sigma Cat H7523) at a pH of 8. The plate was incubated at 37C for one hour. PEI was rinsed out with 500 uL of sterile water three times. Plates were stored at 4C until the day of culture. This culture was plated at a seeding density of 1.5 x 10^5 cells/well on a 48-well MEA plate, prepared as described above. Cells were administered via a 25 uL media/laminin ([…]; Sigma Cat L2020-1MG) drop directly onto the microelectrode array, as adding the cells with the laminin results in better attachment than pre-coating with laminin. After 2 hours, an additional 475 uL of cortical media was added and the cells returned to the incubator. Exposure starts at day 0 of plating and is continued over twelve days of network development until the experiment is terminated. Cells are fed with fresh medium on DIV 5 and 9, following the recordings on those days. The entire volume of media in the well is exchanged and any vehicle or compound treatment is renewed. Complete details are found in OP-NHEERL/ISTD/SBB/TJS/2015-03-r0 (available on request, email shafer.tim@epa.gov). Measurement of the electrical activity is non-invasive, and recordings can be made from the same plate over multiple different days of the culture. In cortical neurons, this allows for the measurement of extracellular action potentials over the period during which networks form in the MEA plate.

SMILES	outcome	AC50
FC(F)(F)C(F)(F)C(F)(F)C(F)(F)C(F)(F)C(F)(F)CCI	inactive	–
CCCc1cc(=O)[nH]c(=S)[nH]1	inactive	24.9 µM (active)
C=CCc1ccc(O)c(OC)c1	inactive	–
O=c1[nH]cc(F)c(=O)[nH]1	–	0.607 µM (active)
OC[C@@H](O)[C@@H](O)[C@H](O)[C@H](O)CO	inactive	–
CC(C)c1ccc(C(=O)N=C(N)N)cc1S(C)(=O)=O	inactive	–
Cc1cc(=O)[nH]c(=S)[nH]1	inactive	–
CC(=O)Oc1ccccc1C(=O)O	inactive	–
C[Si]1(C)O[Si](C)(C)O[Si](C)(C)O[Si](C)(C)O1	inactive	–
